PubChem BioAssay (NCI)
About 79,000 compounds went through this panel and 15% of them were active in at least one assay; those are over-represented in the sample as a whole. Unmarked numbers belong to inactive results. Activity calls are given as the source filed them. Rule as the data show it: active = growth inhibition above about 70%; inactive = the rest.

Experiment: NCI Yeast Anticancer Drug Screen. Data for the rad50 strain (AID 155);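 also: 0% = growth of vehicle-only cultures of the same strain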
Settings: S. cerevisiae rad50 strain growth inhibition; at 50.0 µM; active compounds read high
Method in brief: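 Yeast carrying a defined DNA repair defect were exposed to test compounds, and growth was compared with vehicle-treated controls to give percent inhibition.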

SMILES	growth inhibition
Cn1c(=O)c2c(nc3sc4c(n32)C(=O)c2c(O)ccc(O)c2C4=O)n(C)c1=O	21.6%
CCOC(=O)C1=C(Nc2ccc(Cl)cc2Cl)OC/C1=N\NS(=O)(=O)c1ccc(C)cc1	-3.95%
NC(=O)C12CC3CC(CC(Br)(C3)C1)C2	-7.9%
CON(C)CCOC(=O)c1ccc([N+](=O)[O-])cc1	-5.25%
COc1cc(NCC2COc3c(ccc(OC)c3OC)C2=O)c([N+](=O)[O-])cc1OC (stereo not given)	9.35%
CCCCCCCSc1nc2ccc(N=Cc3ccccc3O)cc2s1	-9.8%
CCCOC(=O)C(O)Cc1ccccc1 (stereo not given)	-26.9%
O=C(CSc1nnc(Cc2ccccc2)o1)Nc1cccc([N+](=O)[O-])c1	20.6%
CN(C)c1ccc(C(c2cc3c(cc2O)OCO3)N2CCN(C(c3ccc(N(C)C)cc3)c3cc4c(cc3O)OCO4)CC2)cc1 (stereo not given)	39.8%
CC(C)(C)NC(=O)Oc1ccc(-c2ccccc2)cc1Cl	98.8% (active)
O=C(N/N=C/c1ccc(Cl)cc1Cl)c1ccccc1	-13.8%
O=C(O)C1CCCC2C(O)CCC(O)C12 (stereo not given)	-10.4%
C[n+]1ccc(/C=C/c2c[nH]c3ccccc23)cc1	6.25%
CC(C)(C)[N+](=O)[O-]	-17.2%
CCOc1c(N=Nc2ccc(Cl)cc2)c(C)nn1C(N)=S	-19.2%
O=C(Nc1cccc2ccccc12)Oc1cccc2cccnc12	98% (active)
Cc1ccc(C)c(NC(=O)c2ccc([N+](=O)[O-])cc2)c1	-4.55%
C=CCCC1CC(OCC)OC(CCC=C)O1 (stereo not given)	16.9%
O=c1oc(=O)c2ccccc2c2ccccc12	-22.9%
Fc1ccc(C(Nc2nncs2)Nc2nncs2)c(F)c1	-0.8%

SMILES	growth inhibition
Cc1cccc[n+]1CC(=O)c1ccc(Cl)cc1	-8.05%
CCC(C)(CCC(C)C)c1ccncc1 (stereo not given)	-3.45%
CCn1c2ccccc2c2ccc(N=Nc3ccccc3)cc21	36.8%
CC(C)CCC(C)(C)COC(=O)c1ccc([N+](=O)[O-])cc1 (tested in a mixture with another compound)	36.5%
O=C(O)CCCCCN1C(=O)c2cccc([N+](=O)[O-])c2C1=O	17.6%
CC(OP(=O)(O)O)C(N)C(=O)O (stereo not given)	0.4%
O=C(Nc1ccc(C(F)(F)F)cc1[N+](=O)[O-])C(=O)C1NC(=S)NC1=O (stereo not given)	30.6%
Cc1ccc(S(=O)(=O)ON2C(=O)c3cccc4cc([N+](=O)[O-])cc(c34)C2=O)cc1	35.1%
COc1ccc(NC(=O)CC#N)cc1	7.9%
Clc1ccccc1C1OCCCO1	-0.95%
COc1cc(Nc2nc3ccccc3nc2-c2cccs2)cc(OC)c1OC	4.8%
CCS(=O)CCO (stereo not given)	-22.7%
NC(N)=NS(=O)(=O)c1ccc(NC(=O)c2ccc(Cl)c3c(Nc4ccc(S(=O)(=O)N=C(N)N)cc4)c4ccccc4nc23)cc1	32.2%
O=S1(=O)C=CC(N/N=C/c2cc(Cl)cc(Cl)c2)=C1	37.7%
O=C(OCCN1CCOCC1)C1C[C@@H](O)CN1C(=O)c1ccc2c(c1)OCO2 (stereo not given in full)	-10.8%
CCC(CC)=NNc1ccc([N+](=O)[O-])cc1[N+](=O)[O-]	-2.45%
CCCCCCCCCCCCCCCO	0.45%
COc1cccc(N=Cc2ccc(C=Nc3cccc(OC)c3)cc2)c1	5.95%
CCCNCc1cccc2ccnc(C)c12	40.9%
O=C1CCc2cc3c(cc21)CC1(Cc2cc4c(cc2C1)CCCC4)C3	-28.4%
